Data from PubChem BioAssay.
A number with no mark means an inactive call. For some assays here: Results with a measured potency or affinity are listed apart. Calls of active or inactive are those of the source. Unless noted, the rule behind the calls is not given here.

Columns and labels:
[1] = antimalarial activity against Dd2 strain (AID 2302;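 active = growth inhibition above 50% at the single 2 µM test dose, taken to imply half-maximal potency below 2 µM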;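 note: 0% = DMSO untreated growth and 100% = chloroquine plus artemisinin killed control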); details: P. falciparum Dd2 in RBCs, LDH growth readout, 72 h; at 2 µM; stronger effect = higher value
[2] = HepG2 cytotoxicity, primary screen, cytotoxicity control for P. falciparum antimalarial project, cell-based, ATP luminescence (AID 2303;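 active = inhibition above 50%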;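 note: 0% = DMSO wells and 100% = digitonin-killed cells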); details: HepG2 viability, 24-48 h, at 10 µM, stronger effect = higher value
[3] = target: L-lactate dehydrogenase (Plasmodium falciparum (isolate CDC / Honduras)) (UniProt Q27743); assay: PfLDH activity inhibition – cell lysate, 3D7 strain, counter-screen for P. falciparum growth inhibition project (AID 2304);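 note: 0% = vehicle and 100% = reference inhibitor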; details: P. falciparum 3D7 crude extract, LDH APAD/NBT absorbance; at 2 µM; stronger effect = higher value
[4] = inhibition of 3D7 malaria parasite growth – strain 3D7 (AID 2306);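 note: 0% = DMSO wells and 100% = chloroquine plus artemisinin control wells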; details: P. falciparum 3D7 erythrocytic growth, LDH absorbance, 72 h; at 2 µM; stronger effect = higher value
[5] = target: Calcium-dependent protein kinase 1 (Plasmodium falciparum (isolate 3D7)) (UniProt P62344); assay: PfCDPK1 kinase inhibitors, biochemical, TCAMS library (AID 1159585; cut-off not given, nearly all actives have IC50 up to about 0.98 µM;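 note: inhibitors leave more ATP so luminescence rises with inhibition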); details: recombinant PfCDPK1, Kinase-Glo ATP depletion luminescence
[6] = target: Plasmodium falciparum protein kinase 6 (PK6, PF3D7_1337100) (UniProt Q8IDW1); assay: PfPK6 kinase inhibitors, biochemical, TCAMS library (AID 1159586); details: recombinant PfPK6, Kinase-Glo ATP depletion luminescence
[7] = target: Protein kinase 7 (PK7), Plasmodium falciparum 3D7 (PF3D7_0213400) (UniProt Q7YTF7); assay: inhibition of Plasmodium PK7 catalytic activity – biochemical, TCAMS antimalarial set, Kinase-Glo luminescence (AID 1159587); details: recombinant PfPK7, Kinase-Glo ATP depletion luminescence
[8] = target: Calcium-dependent protein kinase 4 (Plasmodium falciparum (isolate 3D7)) (UniProt Q8IBS5); assay: PfCDPK4 kinase inhibitors, biochemical, TCAMS library (AID 1159588; cut-off not given, nearly all actives have IC50 up to about 0.91 µM); details: recombinant PfCDPK4, Kinase-Glo ATP depletion luminescence
Calcium-dependent protein kinase 4 (Plasmodium falciparum (isolate 3D7)), sequence (Q8IBS5 whole entry, looked up): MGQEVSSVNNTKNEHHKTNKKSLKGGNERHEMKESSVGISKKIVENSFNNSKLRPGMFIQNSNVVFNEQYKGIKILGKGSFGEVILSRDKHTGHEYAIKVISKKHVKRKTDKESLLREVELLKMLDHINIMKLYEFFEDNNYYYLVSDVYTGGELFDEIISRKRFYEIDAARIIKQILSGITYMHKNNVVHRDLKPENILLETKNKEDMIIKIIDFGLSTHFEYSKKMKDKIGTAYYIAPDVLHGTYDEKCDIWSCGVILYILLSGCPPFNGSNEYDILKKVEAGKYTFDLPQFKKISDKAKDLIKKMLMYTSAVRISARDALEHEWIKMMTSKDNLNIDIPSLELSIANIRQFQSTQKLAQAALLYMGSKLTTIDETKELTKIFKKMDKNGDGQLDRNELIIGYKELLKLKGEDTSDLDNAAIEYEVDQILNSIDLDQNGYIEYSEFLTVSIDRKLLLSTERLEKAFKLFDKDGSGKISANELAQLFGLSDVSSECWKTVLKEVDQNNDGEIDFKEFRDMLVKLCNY

Protein kinase 7 (PK7), Plasmodium falciparum 3D7 (PF3D7_0213400), sequence (Q7YTF7 1-343): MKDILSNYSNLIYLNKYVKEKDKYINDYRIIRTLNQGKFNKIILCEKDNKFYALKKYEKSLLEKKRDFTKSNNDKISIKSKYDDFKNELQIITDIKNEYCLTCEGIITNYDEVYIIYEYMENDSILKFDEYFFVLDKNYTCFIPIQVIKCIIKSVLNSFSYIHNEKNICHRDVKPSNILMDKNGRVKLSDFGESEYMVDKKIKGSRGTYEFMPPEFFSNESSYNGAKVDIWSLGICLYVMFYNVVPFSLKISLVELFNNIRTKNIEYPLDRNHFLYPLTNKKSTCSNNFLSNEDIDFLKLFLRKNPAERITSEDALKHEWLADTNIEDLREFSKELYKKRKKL
Calcium-dependent protein kinase 1 (Plasmodium falciparum (isolate 3D7)), sequence (P62344 whole entry, looked up): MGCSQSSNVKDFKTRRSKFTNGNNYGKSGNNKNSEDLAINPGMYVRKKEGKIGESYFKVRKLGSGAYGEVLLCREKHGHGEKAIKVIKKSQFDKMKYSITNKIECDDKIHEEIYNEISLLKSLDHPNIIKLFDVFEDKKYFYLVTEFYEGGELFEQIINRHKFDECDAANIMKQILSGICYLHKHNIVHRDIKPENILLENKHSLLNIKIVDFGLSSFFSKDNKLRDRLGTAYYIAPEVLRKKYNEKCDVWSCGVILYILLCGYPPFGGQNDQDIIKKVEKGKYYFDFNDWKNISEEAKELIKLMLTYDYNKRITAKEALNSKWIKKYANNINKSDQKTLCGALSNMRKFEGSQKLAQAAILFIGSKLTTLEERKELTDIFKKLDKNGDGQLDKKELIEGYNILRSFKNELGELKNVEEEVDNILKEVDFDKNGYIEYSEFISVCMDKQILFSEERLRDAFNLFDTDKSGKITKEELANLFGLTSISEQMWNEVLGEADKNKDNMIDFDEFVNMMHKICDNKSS
L-lactate dehydrogenase (Plasmodium falciparum (isolate CDC / Honduras)), sequence (Q27743 whole entry, looked up): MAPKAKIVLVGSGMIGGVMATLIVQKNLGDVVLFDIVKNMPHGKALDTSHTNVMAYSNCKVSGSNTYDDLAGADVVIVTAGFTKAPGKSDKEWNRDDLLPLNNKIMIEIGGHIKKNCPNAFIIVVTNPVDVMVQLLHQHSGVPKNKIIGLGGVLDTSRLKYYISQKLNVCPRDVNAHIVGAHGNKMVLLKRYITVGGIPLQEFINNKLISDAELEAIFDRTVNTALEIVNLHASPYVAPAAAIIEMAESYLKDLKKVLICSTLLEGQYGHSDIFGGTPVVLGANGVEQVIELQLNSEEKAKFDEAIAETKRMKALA
Plasmodium falciparum protein kinase 6 (PK6, PF3D7_1337100), sequence (Q8IDW1 1-305): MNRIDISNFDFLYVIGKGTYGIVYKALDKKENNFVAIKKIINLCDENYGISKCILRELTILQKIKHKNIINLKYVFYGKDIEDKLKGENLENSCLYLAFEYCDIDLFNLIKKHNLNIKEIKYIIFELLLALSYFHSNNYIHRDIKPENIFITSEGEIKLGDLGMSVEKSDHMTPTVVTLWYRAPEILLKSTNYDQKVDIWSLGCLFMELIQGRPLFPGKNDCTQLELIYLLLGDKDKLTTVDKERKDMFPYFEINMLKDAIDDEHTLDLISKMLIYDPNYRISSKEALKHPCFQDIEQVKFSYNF

Compound: CC(=O)c1ccc(Nc2c(C(N)=O)cnc3cc(-c4c(C)noc4C)ccc23)cc1
- growth inhibition [1]: 44%
- inhibition [2]: -3%
- inhibition [3]: 3%
- growth inhibition [4]: 99% (active)
- outcome [5]: inactive
- outcome [6]: inactive
- outcome [7]: inactive
- outcome [8]: inactive

Compound: CC(Nc1ccc2c(c1)OCCO2)C(=O)Nc1cc(C(F)(F)F)ccc1N1CCOCC1 (stereo not given)
- growth inhibition [1]: 70% (active)
- inhibition [2]: -6%
- inhibition [3]: 1%
- growth inhibition [4]: 98% (active)
- outcome [5]: inactive
- outcome [6]: inactive
- outcome [7]: inactive
- outcome [8]: inactive

Compound: Cc1cc(-c2ccc3c(c2)CCN(CCC2CCC(NC(=O)/C=C/c4ccccc4F)CC2)CC3)on1 (stereo not given)
- growth inhibition [1]: 13%
- inhibition [2]: 26%
- inhibition [3]: -4%
- growth inhibition [4]: 94% (active)
- outcome [5]: inactive
- outcome [6]: inactive
- outcome [7]: inactive
- outcome [8]: inactive

Compound: Cn1cnnc1Sc1ccc(CN2CCOc3ccc(C4=CCCCC4)cc3C2)o1
- growth inhibition [1]: 97% (active)
- inhibition [2]: 1%
- inhibition [3]: 3%
- growth inhibition [4]: 98% (active)
- outcome [5]: inactive
- outcome [6]: inactive
- outcome [7]: inactive
- outcome [8]: inactive

Compound: CC[C@H](NC(=O)c1ccc(NC(=O)OC(C)(C)C)cc1)C(=O)N[C@@H](CO)C(=O)NCCCCc1ccccc1
- growth inhibition [1]: 94% (active)
- inhibition [2]: -6%
- inhibition [3]: 1%
- growth inhibition [4]: 98% (active)
- outcome [5]: inactive
- outcome [6]: inactive
- outcome [7]: inactive
- outcome [8]: inactive

Compound: Cc1cc2nc(-c3ccc(OCC(=O)NCc4ccc(C(C)(C)C)cc4)cc3)[nH]c2cc1C
- growth inhibition [1]: 0%
- inhibition [2]: 11%
- inhibition [3]: 2%
- growth inhibition [4]: 94% (active)
- outcome [5]: inactive
- outcome [6]: inactive
- outcome [7]: inactive
- outcome [8]: inactive

Compound: COc1cc(NCC(O)CNc2cc(Cl)nc3ccccc23)nc2ccccc12 (stereo not given)
- growth inhibition [1]: 99% (active)
- inhibition [2]: 17%
- inhibition [3]: -2%
- growth inhibition [4]: 99% (active)
- outcome [5]: inactive
- outcome [6]: inactive
- outcome [7]: inactive
- outcome [8]: inactive

Compound: O=C(NC1CCCCC1)N(Cc1ccc(-c2ccc(CNC3CCCC3)cc2)cc1)C1CCN(Cc2ccccc2)CC1
- growth inhibition [1]: 86% (active)
- inhibition [2]: 31%
- inhibition [3]: 3%
- growth inhibition [4]: 99% (active)
- outcome [5]: inactive
- outcome [6]: inactive
- outcome [7]: inactive
- outcome [8]: inactive

Compound: O=C(NCCN1CCC(NC(=O)c2ccc(-c3ccccn3)s2)CC1)c1cccc(C(F)(F)F)c1
- growth inhibition [1]: 24%
- inhibition [2]: 4%
- inhibition [3]: -4%
- growth inhibition [4]: 97% (active)
- outcome [5]: inactive
- outcome [6]: inactive
- outcome [7]: inactive
- outcome [8]: inactive

Compound: COc1ccc(-c2cnc3ccc(NCc4ccc(S(N)(=O)=O)cc4)nn23)cc1
- growth inhibition [1]: 99% (active)
- inhibition [2]: 19%
- inhibition [3]: -2%
- growth inhibition [4]: 96% (active)
- outcome [5]: inactive
- outcome [6]: inactive
- outcome [7]: inactive
- outcome [8]: inactive
